# Reference: publication PMC7862700, “An all-to-all approach to the identification of sequence-specific readers for epigenetic DNA modifications on cytosine”
# Legend:
# Assay in all cases: DAPPL (digital affinity profiling via proximity ligation, sequencing); 10 mM Tris-HCl pH 7.5, 50 mM NaCl, 1 mM DTT, 4% glycerol, room temperature, 30 min; GST-TFs on glutathione beads, 16-mer random dsDNA library, 0.1% formaldehyde crosslink after washing; high values mean tight binding
# FLI1 = target: T1, FLI1 (Homo sapiens, UniProt Q01543 1-452); settings: protein: recombinant; tags: N-terminal GST; dsDNA, one strand shown
# T1 sequence: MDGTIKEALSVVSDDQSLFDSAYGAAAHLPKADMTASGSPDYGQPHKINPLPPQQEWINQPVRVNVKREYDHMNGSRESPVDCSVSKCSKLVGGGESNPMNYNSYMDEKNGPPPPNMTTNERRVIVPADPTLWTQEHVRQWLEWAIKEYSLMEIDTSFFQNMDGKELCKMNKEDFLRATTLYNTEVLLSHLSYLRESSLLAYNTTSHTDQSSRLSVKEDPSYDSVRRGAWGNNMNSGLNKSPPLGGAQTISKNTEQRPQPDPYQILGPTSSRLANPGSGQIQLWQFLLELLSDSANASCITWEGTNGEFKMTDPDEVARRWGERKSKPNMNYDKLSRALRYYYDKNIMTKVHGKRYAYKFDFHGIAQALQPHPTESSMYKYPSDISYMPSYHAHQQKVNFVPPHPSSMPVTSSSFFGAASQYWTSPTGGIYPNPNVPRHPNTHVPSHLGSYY
# Summary of the method: (§1)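 Binding signal is given per hexamer as its read frequency for a factor divided by its frequency in the tag-only sample. GST-fused human transcription factors were expressed in yeast, captured on glutathione beads, barcoded with DNA and pooled with that sample, then incubated with 200 nmole of a 16-mer random double-stranded DNA library in Tris/NaCl/DTT/glycerol buffer for 30 min at room temperature. The pools were then washed, crosslinked, proximity-ligated, amplified by PCR and sequenced on an Illumina NextSeq500.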
# ELK1 = target: T2, ELK1 (Homo sapiens, UniProt P19419 1-428); settings: protein: recombinant; tags: N-terminal GST; dsDNA, one strand shown
# T2 sequence: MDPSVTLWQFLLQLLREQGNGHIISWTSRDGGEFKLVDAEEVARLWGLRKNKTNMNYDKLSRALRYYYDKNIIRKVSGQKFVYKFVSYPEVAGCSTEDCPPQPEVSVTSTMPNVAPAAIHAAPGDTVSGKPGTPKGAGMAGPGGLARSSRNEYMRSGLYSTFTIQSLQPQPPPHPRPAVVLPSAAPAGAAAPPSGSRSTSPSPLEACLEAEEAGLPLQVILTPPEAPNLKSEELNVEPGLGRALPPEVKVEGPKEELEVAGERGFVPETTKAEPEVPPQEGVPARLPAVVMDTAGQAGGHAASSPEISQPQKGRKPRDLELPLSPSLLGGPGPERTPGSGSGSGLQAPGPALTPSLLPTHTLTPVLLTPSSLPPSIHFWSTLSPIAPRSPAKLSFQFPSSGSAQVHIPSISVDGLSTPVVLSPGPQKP
# Summary of the method: as §1
# GABPA = target: T3, GABPA (Homo sapiens, UniProt Q06546 1-454); settings: protein: recombinant; tags: N-terminal GST; dsDNA, one strand shown
# T3 sequence: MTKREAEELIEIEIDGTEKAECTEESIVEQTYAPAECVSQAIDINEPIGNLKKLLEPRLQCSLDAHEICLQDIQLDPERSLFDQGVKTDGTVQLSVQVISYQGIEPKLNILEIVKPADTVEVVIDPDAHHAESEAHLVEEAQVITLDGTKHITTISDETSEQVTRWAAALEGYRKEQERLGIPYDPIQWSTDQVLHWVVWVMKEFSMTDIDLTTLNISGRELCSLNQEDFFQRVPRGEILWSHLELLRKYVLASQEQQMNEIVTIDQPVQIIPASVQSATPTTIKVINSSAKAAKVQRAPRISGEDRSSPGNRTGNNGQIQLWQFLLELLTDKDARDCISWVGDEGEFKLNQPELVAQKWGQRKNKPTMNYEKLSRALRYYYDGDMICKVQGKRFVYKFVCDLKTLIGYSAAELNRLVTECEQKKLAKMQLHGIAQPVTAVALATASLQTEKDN
# Summary of the method: as §1
# ERG = target: T4, ERG (Homo sapiens, UniProt P11308 1-479); settings: protein: recombinant; tags: N-terminal GST; dsDNA, one strand shown
# T4 sequence: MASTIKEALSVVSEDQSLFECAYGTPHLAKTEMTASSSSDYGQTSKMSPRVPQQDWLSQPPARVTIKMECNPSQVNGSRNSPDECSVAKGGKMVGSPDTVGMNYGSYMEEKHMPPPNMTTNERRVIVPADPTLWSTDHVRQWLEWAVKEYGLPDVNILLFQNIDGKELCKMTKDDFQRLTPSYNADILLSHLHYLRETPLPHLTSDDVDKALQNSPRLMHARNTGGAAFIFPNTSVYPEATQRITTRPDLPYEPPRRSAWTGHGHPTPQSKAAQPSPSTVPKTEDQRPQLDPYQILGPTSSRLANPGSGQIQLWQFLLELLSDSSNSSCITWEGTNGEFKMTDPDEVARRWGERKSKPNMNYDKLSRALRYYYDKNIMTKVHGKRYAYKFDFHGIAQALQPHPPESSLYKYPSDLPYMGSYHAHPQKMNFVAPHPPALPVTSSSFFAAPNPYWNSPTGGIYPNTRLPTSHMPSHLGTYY
# Summary of the method: as §1
# ELF1 = ELF1 (Homo sapiens, UniProt P32519 1-619); settings: protein: recombinant; tags: N-terminal GST; dsDNA, one strand shown
# Chain of ELF1 (P32519 whole entry): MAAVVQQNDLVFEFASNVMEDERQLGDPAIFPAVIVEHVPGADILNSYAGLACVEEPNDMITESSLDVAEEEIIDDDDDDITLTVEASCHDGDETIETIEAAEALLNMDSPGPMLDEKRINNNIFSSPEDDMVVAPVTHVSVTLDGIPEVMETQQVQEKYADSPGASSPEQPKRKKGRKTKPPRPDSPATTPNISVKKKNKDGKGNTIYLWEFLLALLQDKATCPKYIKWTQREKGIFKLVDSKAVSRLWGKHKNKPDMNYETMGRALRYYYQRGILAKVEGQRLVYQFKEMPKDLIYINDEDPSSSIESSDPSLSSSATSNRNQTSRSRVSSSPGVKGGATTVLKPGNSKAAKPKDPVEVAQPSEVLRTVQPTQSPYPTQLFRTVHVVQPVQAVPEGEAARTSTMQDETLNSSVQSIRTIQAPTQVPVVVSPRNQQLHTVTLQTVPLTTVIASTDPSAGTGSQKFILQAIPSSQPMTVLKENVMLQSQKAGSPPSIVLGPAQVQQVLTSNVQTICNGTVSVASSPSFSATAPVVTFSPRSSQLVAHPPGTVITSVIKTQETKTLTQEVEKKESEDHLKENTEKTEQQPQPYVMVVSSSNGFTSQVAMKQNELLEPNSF
# Summary of the method: as §1
# EHF = target: T5, EHF (Homo sapiens, UniProt Q9NZC4 1-300); settings: protein: recombinant; tags: N-terminal GST; dsDNA, one strand shown
# T5 sequence: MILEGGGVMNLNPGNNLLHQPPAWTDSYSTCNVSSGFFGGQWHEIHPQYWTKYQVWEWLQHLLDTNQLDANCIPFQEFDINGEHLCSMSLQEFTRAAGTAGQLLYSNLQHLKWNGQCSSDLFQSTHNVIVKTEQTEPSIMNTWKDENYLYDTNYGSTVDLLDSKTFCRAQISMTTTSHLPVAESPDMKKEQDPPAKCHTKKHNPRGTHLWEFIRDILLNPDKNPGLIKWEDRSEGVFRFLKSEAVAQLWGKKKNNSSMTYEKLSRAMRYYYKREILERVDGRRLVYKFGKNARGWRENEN
# Summary of the method: as §1
# SPI1 = SPI1 (Homo sapiens, UniProt P17947 1-270); settings: protein: recombinant; tags: N-terminal GST; dsDNA, one strand shown
# Summary of the method: as §1
# SPIB = SPIB (Homo sapiens, UniProt Q01892 1-262); settings: protein: recombinant; tags: N-terminal GST; dsDNA, one strand shown
# Chain of SPIB (Q01892 whole entry): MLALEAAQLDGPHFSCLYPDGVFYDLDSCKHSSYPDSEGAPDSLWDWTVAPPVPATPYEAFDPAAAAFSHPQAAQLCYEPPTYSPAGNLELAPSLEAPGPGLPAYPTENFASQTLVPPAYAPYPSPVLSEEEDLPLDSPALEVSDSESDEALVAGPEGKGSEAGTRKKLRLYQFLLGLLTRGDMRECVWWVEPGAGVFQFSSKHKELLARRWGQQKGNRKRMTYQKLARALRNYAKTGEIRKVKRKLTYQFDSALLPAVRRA
# Summary of the method: as §1
# ELK3 = target: T6, ELK3 (Homo sapiens, UniProt P41970 1-407); settings: protein: recombinant; tags: N-terminal GST; dsDNA, one strand shown
# T6 sequence: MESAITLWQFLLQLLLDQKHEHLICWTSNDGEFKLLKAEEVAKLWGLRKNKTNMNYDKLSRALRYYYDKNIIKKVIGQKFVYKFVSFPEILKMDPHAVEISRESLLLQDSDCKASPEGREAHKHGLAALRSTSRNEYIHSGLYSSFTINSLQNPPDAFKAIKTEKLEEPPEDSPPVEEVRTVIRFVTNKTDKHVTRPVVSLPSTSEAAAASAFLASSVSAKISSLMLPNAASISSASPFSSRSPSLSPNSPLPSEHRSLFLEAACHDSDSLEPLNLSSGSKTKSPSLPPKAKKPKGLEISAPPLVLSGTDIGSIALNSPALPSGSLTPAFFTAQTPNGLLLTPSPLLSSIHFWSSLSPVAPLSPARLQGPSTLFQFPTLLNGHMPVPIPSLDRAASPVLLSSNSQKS
# Summary of the method: as §1
# FEV = target: T7, FEV (Homo sapiens, UniProt Q99581 1-238); settings: protein: recombinant; tags: N-terminal GST; dsDNA, one strand shown
# T7 sequence: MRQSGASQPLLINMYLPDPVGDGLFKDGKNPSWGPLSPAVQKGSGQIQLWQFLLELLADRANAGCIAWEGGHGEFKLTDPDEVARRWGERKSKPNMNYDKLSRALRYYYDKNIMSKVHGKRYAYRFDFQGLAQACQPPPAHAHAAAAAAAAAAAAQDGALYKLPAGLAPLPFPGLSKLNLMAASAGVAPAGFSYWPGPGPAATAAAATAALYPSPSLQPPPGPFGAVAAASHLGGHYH
# Summary of the method: as §1
# ETV5 = ETV5 (Homo sapiens, UniProt P41161 1-510); settings: protein: recombinant; tags: N-terminal GST; dsDNA, one strand shown
# Chain of ETV5 (P41161 whole entry): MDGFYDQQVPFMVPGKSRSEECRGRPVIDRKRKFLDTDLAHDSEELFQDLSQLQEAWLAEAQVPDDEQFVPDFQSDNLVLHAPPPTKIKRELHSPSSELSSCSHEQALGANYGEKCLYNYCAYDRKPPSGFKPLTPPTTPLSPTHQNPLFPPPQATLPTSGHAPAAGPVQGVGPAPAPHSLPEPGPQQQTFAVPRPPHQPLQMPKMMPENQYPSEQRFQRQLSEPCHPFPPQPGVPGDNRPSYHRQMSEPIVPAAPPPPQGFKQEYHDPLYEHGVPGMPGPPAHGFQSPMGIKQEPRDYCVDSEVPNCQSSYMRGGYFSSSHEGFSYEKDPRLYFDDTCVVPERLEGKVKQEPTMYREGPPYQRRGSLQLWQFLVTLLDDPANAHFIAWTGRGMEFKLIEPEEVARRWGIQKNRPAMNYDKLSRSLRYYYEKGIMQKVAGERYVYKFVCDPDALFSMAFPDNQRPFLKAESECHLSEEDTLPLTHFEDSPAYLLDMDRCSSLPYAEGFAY
# Summary of the method: as §1
# HSF1 = HSF1 (Homo sapiens, UniProt Q00613 1-529); settings: protein: recombinant; tags: N-terminal GST; chain copies: 3; dsDNA, one strand shown
# Chain of HSF1 (Q00613 whole entry): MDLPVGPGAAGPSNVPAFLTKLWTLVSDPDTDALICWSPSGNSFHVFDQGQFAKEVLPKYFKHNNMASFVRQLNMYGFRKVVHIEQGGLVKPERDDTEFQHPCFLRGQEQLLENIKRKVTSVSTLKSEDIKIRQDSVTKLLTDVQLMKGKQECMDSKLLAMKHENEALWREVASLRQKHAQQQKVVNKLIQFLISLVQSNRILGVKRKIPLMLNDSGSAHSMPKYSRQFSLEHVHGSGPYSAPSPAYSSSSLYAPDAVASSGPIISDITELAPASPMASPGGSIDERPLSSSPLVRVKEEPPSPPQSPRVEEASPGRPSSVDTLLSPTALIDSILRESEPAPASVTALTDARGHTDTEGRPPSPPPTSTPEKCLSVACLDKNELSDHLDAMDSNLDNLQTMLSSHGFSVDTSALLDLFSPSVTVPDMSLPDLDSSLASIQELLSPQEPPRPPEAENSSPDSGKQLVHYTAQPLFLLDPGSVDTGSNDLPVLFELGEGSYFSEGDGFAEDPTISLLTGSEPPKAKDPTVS
# Summary of the method: as §1
# SPIC = target: T8, SPIC (Homo sapiens, UniProt Q8N5J4 1-248); settings: protein: recombinant; tags: N-terminal GST; dsDNA, one strand shown
# T8 sequence: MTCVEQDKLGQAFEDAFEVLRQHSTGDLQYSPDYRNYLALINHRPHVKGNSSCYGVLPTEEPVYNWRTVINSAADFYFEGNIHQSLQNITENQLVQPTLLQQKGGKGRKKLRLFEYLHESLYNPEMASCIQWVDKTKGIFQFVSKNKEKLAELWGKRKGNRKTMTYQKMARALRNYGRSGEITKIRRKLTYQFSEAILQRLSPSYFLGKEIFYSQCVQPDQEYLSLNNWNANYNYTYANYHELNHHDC
# Summary of the method: as §1
# ELF4 = ELF4 (Homo sapiens, UniProt Q99607 1-663); settings: protein: recombinant; tags: N-terminal GST; dsDNA, one strand shown
# Chain of ELF4 (Q99607 whole entry): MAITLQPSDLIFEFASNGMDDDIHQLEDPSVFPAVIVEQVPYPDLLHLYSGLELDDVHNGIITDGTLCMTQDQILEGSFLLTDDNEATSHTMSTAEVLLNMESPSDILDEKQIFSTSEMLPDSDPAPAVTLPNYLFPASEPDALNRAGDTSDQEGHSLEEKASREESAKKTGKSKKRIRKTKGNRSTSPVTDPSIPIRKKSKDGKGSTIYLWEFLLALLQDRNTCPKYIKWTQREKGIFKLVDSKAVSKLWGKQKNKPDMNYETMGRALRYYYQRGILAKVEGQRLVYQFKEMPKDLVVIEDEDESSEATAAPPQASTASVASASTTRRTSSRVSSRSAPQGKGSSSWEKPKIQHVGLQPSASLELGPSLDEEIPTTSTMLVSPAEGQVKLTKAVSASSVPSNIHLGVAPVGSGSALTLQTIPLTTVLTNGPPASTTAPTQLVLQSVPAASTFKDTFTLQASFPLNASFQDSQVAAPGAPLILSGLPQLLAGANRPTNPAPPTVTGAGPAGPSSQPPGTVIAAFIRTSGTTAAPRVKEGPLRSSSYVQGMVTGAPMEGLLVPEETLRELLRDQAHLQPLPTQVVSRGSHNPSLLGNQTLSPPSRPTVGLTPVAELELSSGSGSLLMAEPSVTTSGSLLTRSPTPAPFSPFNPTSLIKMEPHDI
# Summary of the method: as §1
# ELK4 = target: T9, ELK4 (Homo sapiens, UniProt P28324-2 1-405); settings: protein: recombinant; tags: N-terminal GST; dsDNA, one strand shown
# T9 sequence: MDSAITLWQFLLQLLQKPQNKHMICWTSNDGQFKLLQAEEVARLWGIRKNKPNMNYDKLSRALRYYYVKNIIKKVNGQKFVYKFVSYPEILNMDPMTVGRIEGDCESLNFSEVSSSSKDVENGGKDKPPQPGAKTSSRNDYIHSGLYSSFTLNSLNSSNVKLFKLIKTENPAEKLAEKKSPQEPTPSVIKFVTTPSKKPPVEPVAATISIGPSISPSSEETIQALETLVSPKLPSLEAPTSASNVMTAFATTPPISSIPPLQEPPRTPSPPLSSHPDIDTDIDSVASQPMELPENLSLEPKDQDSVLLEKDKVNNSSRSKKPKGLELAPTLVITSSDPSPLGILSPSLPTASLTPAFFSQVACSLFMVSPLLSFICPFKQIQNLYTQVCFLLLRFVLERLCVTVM
# Summary of the method: as §1
# ETV2 = target: T10, ETV2 (Homo sapiens, UniProt O00321 1-342); settings: protein: recombinant; tags: N-terminal GST; dsDNA, one strand shown
# T10 sequence: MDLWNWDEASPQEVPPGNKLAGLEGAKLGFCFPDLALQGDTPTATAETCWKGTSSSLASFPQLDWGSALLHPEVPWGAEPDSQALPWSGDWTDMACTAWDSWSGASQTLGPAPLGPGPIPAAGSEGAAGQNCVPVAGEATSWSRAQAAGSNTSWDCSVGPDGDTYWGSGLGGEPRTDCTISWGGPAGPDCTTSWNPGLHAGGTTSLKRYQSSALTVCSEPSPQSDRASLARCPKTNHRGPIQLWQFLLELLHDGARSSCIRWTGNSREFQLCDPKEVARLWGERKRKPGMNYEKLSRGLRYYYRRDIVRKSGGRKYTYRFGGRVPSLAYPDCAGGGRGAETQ
# Summary of the method: as §1
# ELF3 = target: T11, ELF3 (Homo sapiens, UniProt P78545 1-371); settings: protein: recombinant; tags: N-terminal GST; dsDNA, one strand shown
# T11 sequence: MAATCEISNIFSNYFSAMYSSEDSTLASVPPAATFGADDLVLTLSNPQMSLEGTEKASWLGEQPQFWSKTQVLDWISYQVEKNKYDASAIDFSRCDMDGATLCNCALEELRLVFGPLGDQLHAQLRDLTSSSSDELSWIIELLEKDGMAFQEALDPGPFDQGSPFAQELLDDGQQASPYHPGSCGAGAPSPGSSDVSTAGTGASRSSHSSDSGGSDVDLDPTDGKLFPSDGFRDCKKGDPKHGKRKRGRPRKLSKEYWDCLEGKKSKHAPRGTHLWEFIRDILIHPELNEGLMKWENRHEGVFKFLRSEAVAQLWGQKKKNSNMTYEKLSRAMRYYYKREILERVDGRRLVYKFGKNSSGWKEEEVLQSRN
# Summary of the method: as §1
# CRX = CRX (Homo sapiens, UniProt O43186 1-299); settings: protein: recombinant; tags: N-terminal GST; dsDNA, one strand shown
# Chain of CRX (O43186 whole entry): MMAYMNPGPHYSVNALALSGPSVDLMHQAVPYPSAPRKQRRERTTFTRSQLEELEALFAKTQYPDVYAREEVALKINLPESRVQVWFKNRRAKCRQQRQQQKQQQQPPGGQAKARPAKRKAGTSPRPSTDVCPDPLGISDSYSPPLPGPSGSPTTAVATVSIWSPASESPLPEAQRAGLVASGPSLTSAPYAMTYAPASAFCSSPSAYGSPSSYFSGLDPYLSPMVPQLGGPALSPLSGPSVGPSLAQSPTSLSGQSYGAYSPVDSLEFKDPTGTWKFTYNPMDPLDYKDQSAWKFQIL
# Summary of the method: as §1
# ETV1 = ETV1 (Homo sapiens, UniProt P50549 1-477); settings: protein: recombinant; tags: N-terminal GST; dsDNA, one strand shown
# Chain of ETV1 (P50549 whole entry): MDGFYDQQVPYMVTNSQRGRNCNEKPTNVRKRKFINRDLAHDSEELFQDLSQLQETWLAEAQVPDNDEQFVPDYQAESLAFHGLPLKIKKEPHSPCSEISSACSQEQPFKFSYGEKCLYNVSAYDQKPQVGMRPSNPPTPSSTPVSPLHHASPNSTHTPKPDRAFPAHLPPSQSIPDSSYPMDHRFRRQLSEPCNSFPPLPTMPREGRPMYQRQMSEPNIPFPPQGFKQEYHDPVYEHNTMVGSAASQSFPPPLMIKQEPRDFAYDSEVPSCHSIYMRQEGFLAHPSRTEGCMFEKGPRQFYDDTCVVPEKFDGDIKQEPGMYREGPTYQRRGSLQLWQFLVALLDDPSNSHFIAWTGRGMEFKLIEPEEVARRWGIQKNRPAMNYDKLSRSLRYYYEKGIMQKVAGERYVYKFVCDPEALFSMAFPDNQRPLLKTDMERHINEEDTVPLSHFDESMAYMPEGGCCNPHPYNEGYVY
# Summary of the method: as §1
sequence,measurement,setting,value
ATCCTT,binding signal,FLI1,"1.72 fold enrichment (6-mer frequency, TF over GST control)"
same,binding signal,ELK1,"1.62 fold enrichment (6-mer frequency, TF over GST control)"
same,binding signal,GABPA,"1.64 fold enrichment (6-mer frequency, TF over GST control)"
same,binding signal,ERG,"1.78 fold enrichment (6-mer frequency, TF over GST control)"
same,binding signal,ELF1,"1.6 fold enrichment (6-mer frequency, TF over GST control)"
same,binding signal,EHF,"1.68 fold enrichment (6-mer frequency, TF over GST control)"
same,binding signal,SPI1,"1.7 fold enrichment (6-mer frequency, TF over GST control)"
same,binding signal,SPIB,"1.67 fold enrichment (6-mer frequency, TF over GST control)"
same,binding signal,ELK3,"1.68 fold enrichment (6-mer frequency, TF over GST control)"
same,binding signal,FEV,"1.64 fold enrichment (6-mer frequency, TF over GST control)"
same,binding signal,ETV5,"1.67 fold enrichment (6-mer frequency, TF over GST control)"
same,binding signal,HSF1,"1.98 fold enrichment (6-mer frequency, TF over GST control)"
same,binding signal,SPIC,"1.74 fold enrichment (6-mer frequency, TF over GST control)"
same,binding signal,ELF4,"1.7 fold enrichment (6-mer frequency, TF over GST control)"
same,binding signal,ELK4,"1.77 fold enrichment (6-mer frequency, TF over GST control)"
same,binding signal,ETV2,"1.57 fold enrichment (6-mer frequency, TF over GST control)"
same,binding signal,ELF3,"1.47 fold enrichment (6-mer frequency, TF over GST control)"
same,binding signal,CRX,"2.37 fold enrichment (6-mer frequency, TF over GST control)"
same,binding signal,ETV1,"1.67 fold enrichment (6-mer frequency, TF over GST control)"
